Measurements: PubChem BioAssay AID1159580 (chemical genetic matrix, 2015)
Out of some 5,500 compounds screened, about 2,000 (36%) were called active. Another 18% or so got no clear call; they are omitted. No stated cut-off is given here; in the data, active means normalized growth mostly below about 0.91 (no sharp cut-off); inconclusive means no clear call, values can overlap the other calls; inactive means mostly above about 0.92. This is one part of the list.

Experiment: chemical genetic growth profiling, strain panel (AID 1159580);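 further: tested at 20 µM; growth read once vehicle control cultures reached saturation at 30 °C; 1 = growth at the plate median or of vehicle wells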
Settings: S. cerevisiae deletion strains, growth OD

Measured: normalized growth

CC12CCC(O)CC1CCC1C2[C@H](O)CC2(C)C(C3=CC(=O)OC3)CCC12O (stereo partly drawn)
inactive: locus YBR021W, strain FUR4, stronger effect = lower value 1.02 | locus YBR229C, strain ROT2, stronger effect = lower value 1.03 | locus YCL029C, strain bik1, stronger effect = lower value 1.01 | locus YDL035C, strain GPR1, stronger effect = lower value 1.07 | locus YDL074C, strain BRE1, stronger effect = lower value 1.08 | locus YDL101C, strain DUN1, stronger effect = lower value 1.02 | locus YDL185W, strain tfp1, stronger effect = lower value 0.995 | locus YDL192W, strain arf1, stronger effect = lower value 1.01 | locus YDR101C, strain arx1, stronger effect = lower value 1.02 | locus YDR162C, strain NBP2, stronger effect = lower value 1.03 | locus YDR318W, strain mcm21, stronger effect = lower value 0.998 | locus YDR388W, stronger effect = lower value 0.983 | locus YDR502C, strain sam2, stronger effect = lower value 1 | locus YER110C, stronger effect = lower value 0.988 | locus YER155C, strain BEM2, stronger effect = lower value 1.01 | locus YER167W, strain BCK2, stronger effect = lower value 1.04 | locus YGL078C, strain dbp3, stronger effect = lower value 1 | locus YGL086W, strain mad1, stronger effect = lower value 0.992 | locus YGL248W, strain PDE1, stronger effect = lower value 1.02 | locus YGR135W, strain pre9, stronger effect = lower value 0.976 | locus YGR252W, strain gcn5, stronger effect = lower value 0.954 | locus YHR079C, strain IRE1 (second series), stronger effect = lower value 0.992 | locus YHR094C, strain hxt1, stronger effect = lower value 0.984 | locus YHR129C, strain ARP1, stronger effect = lower value 1.02 | locus YHR200W, strain rpn10, stronger effect = lower value 0.999 | locus YIL066C, strain RNR3, stronger effect = lower value 1.04 | locus YIL073C, strain SPO22, stronger effect = lower value 1.06 | locus YIL125W, strain kgd1, stronger effect = lower value 0.996 | locus YIR030C, strain dcg1, stronger effect = lower value 0.986 | locus YJL095W, strain BCK1, stronger effect = lower value 1.03 | locus YJL134W, strain LCB3, stronger effect = lower value 1.01 | locus YJL168C, strain set2, stronger effect = lower value 0.992 | locus YJL187C, strain SWE1 (second series), stronger effect = lower value 1.01 | locus YJR043C, strain POL32, stronger effect = lower value 1.06 | locus YJR075W, strain HOC1, stronger effect = lower value 1.03 | locus YKL009W, strain mrt4, stronger effect = lower value 1.06 | locus YKL068W, stronger effect = lower value 1 | locus YKL085W, strain MDH1 (second series), stronger effect = lower value 1 | locus YKL085W, strain MDH1, stronger effect = lower value 1 | locus YKL190W, strain CNB1, stronger effect = lower value 1.02 | locus YKR001C, strain vps1, stronger effect = lower value 1.01 | locus YLR039C, strain RIC1, stronger effect = lower value 1.1 | locus YLR058C, strain SHM2, stronger effect = lower value 1.03 | locus YLR102C, strain apc9, stronger effect = lower value 0.994 | locus YLR262C, strain YPT6, stronger effect = lower value 1.16 | locus YLR268W, strain sec22, stronger effect = lower value 1.01 | locus YLR371W, strain rom2, stronger effect = lower value 0.991 | locus YLR418C, strain cdc73, stronger effect = lower value 0.957 | locus YML016C, strain PPZ1, stronger effect = lower value 1.02 | locus YML032C, strain rad52, stronger effect = lower value 1 | locus YML124C, strain tub3, stronger effect = lower value 1 | locus YMR078C, strain ctf18, stronger effect = lower value 1 | locus YMR223W, strain ubp8, stronger effect = lower value 0.983 | locus YMR263W, strain SAP30, stronger effect = lower value 1.02 | locus YMR307W, strain GAS1, stronger effect = lower value 1.08 | locus YNL067W, strain RPL9B, stronger effect = lower value 1.01 | locus YNL153C, strain GIM3, stronger effect = lower value 1.03 | locus YNL233W, strain BNI4, stronger effect = lower value 1.03 | locus YNL250W, strain rad50, stronger effect = lower value 0.986 | locus YNL271C, strain bni1, stronger effect = lower value 0.995 | locus YNL298W, strain CLA4, stronger effect = lower value 1.02 | locus YNL307C, strain MCK1, stronger effect = lower value 0.987 | locus YNR052C, strain pop2, stronger effect = lower value 0.991 | locus YOL012C, strain htz1 0.714 | locus YOL147C, strain pex11, stronger effect = lower value 0.991 | locus YOR061W, strain CKA2, stronger effect = lower value 1.06 | locus YOR069W, strain VPS5, stronger effect = lower value 1.01 | locus YOR136W, strain idh2, stronger effect = lower value 1.01 | locus YOR144C, strain elg1, stronger effect = lower value 0.998 | locus YOR184W, strain ser1, stronger effect = lower value 1.05 | locus YOR316C, strain cot1, stronger effect = lower value 0.995 | locus YPL055C, strain LGE1, stronger effect = lower value 1.07 | locus YPL241C, strain CIN2, stronger effect = lower value 1.01 | locus YPR119W, strain clb2, stronger effect = lower value 0.994 | locus YPR141C, strain kar3, stronger effect = lower value 0.982 | locus YPR163C, strain tif3, stronger effect = lower value 0.998 | locus YPR167C, strain met16, stronger effect = lower value 0.993 | strain wtn01, stronger effect = lower value 1.01
